Reference: PubChem BioAssay AID1159580 (chemical genetic matrix, 2015)
Hit rate of the full screen: of about 5,500 compounds, about 2,000 (36%) were called active. About 18% were inconclusive and are not listed. Cut-off read from the data, not from the text of the source: active = normalized growth mostly below about 0.91 (no sharp cut-off); inconclusive = no clear call, values can overlap the other calls; inactive = mostly above about 0.92. Some of the results follow.

Test: chemical genetic growth profiling, strain panel (AID 1159580);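 note: tested at 20 µM; growth read once vehicle control cultures reached saturation at 30 °C; 1 = growth at the plate median or of vehicle wells; lower values mean less growth of the strain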
Details: S. cerevisiae deletion strains, growth OD

Measured: normalized growth

CC1=NN(c2ccccc2)C(=O)C1
active: locus YDR318W, strain mcm21, stronger effect = lower value 0.904 | locus YDR392W, strain spt3, stronger effect = lower value 0.609 | locus YIL125W, strain kgd1, stronger effect = lower value 0.93
inactive: locus YAL021C, strain ccr4, stronger effect = lower value 0.982 | locus YAL026C, strain drs2, stronger effect = lower value 0.959 | locus YAL030W, strain snc1, stronger effect = lower value 0.998 | locus YBL061C, strain skt5, stronger effect = lower value 0.987 | locus YBR009C, strain hhf1, stronger effect = lower value 0.936 | locus YBR021W, strain FUR4, stronger effect = lower value 0.993 | locus YBR023C, strain chs3, stronger effect = lower value 0.983 | locus YBR171W, strain sec66, stronger effect = lower value 0.994 | locus YBR229C, strain ROT2, stronger effect = lower value 0.978 | locus YBR231C, strain swc5, stronger effect = lower value 0.979 | locus YBR279W, strain paf1, stronger effect = lower value 0.979 | locus YCL011C, strain gbp2, stronger effect = lower value 0.98 | locus YCL016C, strain dcc1, stronger effect = lower value 0.965 | locus YCL029C, strain bik1, stronger effect = lower value 0.982 | locus YCL061C, strain MRC1, stronger effect = lower value 0.985 | locus YCL069W, strain vba3, stronger effect = lower value 0.986 | locus YCR088W, strain abp1, stronger effect = lower value 0.993 | locus YDL005C, strain med2, stronger effect = lower value 0.975 | locus YDL035C, strain GPR1, stronger effect = lower value 0.955 | locus YDL040C, strain nat1, stronger effect = lower value 0.978 | locus YDL074C, strain BRE1, stronger effect = lower value 0.912 | locus YDL101C, strain DUN1, stronger effect = lower value 0.957 | locus YDL134C, strain PPH21, stronger effect = lower value 0.971 | locus YDL185W, strain tfp1, stronger effect = lower value 0.976 | locus YDL192W, strain arf1, stronger effect = lower value 0.918 | locus YDR001C, strain nth1, stronger effect = lower value 0.994 | locus YDR069C, strain doa4, stronger effect = lower value 0.969 | locus YDR101C, strain arx1, stronger effect = lower value 1.01 | locus YDR137W, strain rgp1, stronger effect = lower value 0.899 | locus YDR159W, strain sac3, stronger effect = lower value 0.957 | locus YDR162C, strain NBP2, stronger effect = lower value 0.925 | locus YDR195W, strain ref2 1 | locus YDR297W, strain sur2, stronger effect = lower value 0.983 | locus YDR334W, strain swr1, stronger effect = lower value 0.992 | locus YDR335W, strain msn5, stronger effect = lower value 0.99 | locus YDR388W, stronger effect = lower value 0.958 | locus YDR502C, strain sam2, stronger effect = lower value 0.934 | locus YEL003W, strain gim4, stronger effect = lower value 0.97 | locus YEL037C, strain rad23, stronger effect = lower value 0.994 | locus YEL061C, strain CIN8 (second series), stronger effect = lower value 0.988 | locus YEL061C, strain CIN8, stronger effect = lower value 0.992 | locus YER015W, strain faa2, stronger effect = lower value 0.987 | locus YER016W, strain bim1, stronger effect = lower value 0.99 | locus YER110C, stronger effect = lower value 0.98 | locus YER111C, strain swi4, stronger effect = lower value 0.989 | locus YER155C, strain BEM2 (second series), stronger effect = lower value 0.917 | locus YER155C, strain BEM2, stronger effect = lower value 0.991 | locus YER167W, strain BCK2, stronger effect = lower value 0.952 | locus YFR010W, strain ubp6, stronger effect = lower value 0.983 | locus YGL078C, strain dbp3, stronger effect = lower value 0.98 | locus YGL086W, strain mad1, stronger effect = lower value 0.955 | locus YGL167C, strain pmr1, stronger effect = lower value 0.982 | locus YGL173C, strain kem1, stronger effect = lower value 0.974 | locus YGL227W, strain vid30, stronger effect = lower value 0.995 | locus YGL240W, strain doc1, stronger effect = lower value 0.952 | locus YGL248W, strain PDE1, stronger effect = lower value 0.963 | locus YGL253W, strain hxk2, stronger effect = lower value 0.976 | locus YGR135W, strain pre9, stronger effect = lower value 0.914 | locus YGR252W, strain gcn5, stronger effect = lower value 0.867 | locus YHR013C, strain ard1, stronger effect = lower value 0.881 | locus YHR027C, strain rpn1, stronger effect = lower value 0.985 | locus YHR030C, strain SLT2, stronger effect = lower value 0.987 | locus YHR079C, strain IRE1 (second series), stronger effect = lower value 0.981 | locus YHR094C, strain hxt1, stronger effect = lower value 0.982 | locus YHR129C, strain ARP1, stronger effect = lower value 0.972 | locus YHR142W, strain chs7, stronger effect = lower value 0.972 | locus YHR200W, strain rpn10, stronger effect = lower value 0.975 | locus YIL066C, strain RNR3, stronger effect = lower value 0.929 | locus YIL073C, strain SPO22, stronger effect = lower value 0.898 | locus YIR030C, strain dcg1, stronger effect = lower value 0.978 | locus YJL092W, strain hpr5, stronger effect = lower value 0.985 | locus YJL095W, strain BCK1 (second series), stronger effect = lower value 0.983 | locus YJL095W, strain BCK1, stronger effect = lower value 0.935 | locus YJL115W, strain asf1, stronger effect = lower value 0.983 | locus YJL129C, strain trk1, stronger effect = lower value 0.985 | locus YJL134W, strain LCB3, stronger effect = lower value 0.981 | locus YJL154C, strain vps35, stronger effect = lower value 0.997 | locus YJL164C, strain tpk1, stronger effect = lower value 0.973 | locus YJL166W, strain qcr8, stronger effect = lower value 0.949 | locus YJL168C, strain set2, stronger effect = lower value 0.993 | locus YJL187C, strain SWE1 (second series), stronger effect = lower value 0.986 | locus YJL187C, strain SWE1, stronger effect = lower value 0.983 | locus YJR043C, strain POL32, stronger effect = lower value 0.998
